Where “and” joins values, the source holds several entries; their conditions need not be identical. Equal entries are not always repeated. About 390 (8.9%) of roughly 4,400 compounds showed an effect of 50% or more. The entries come from a sample that favours strong results as a whole.
System: Trypanosoma brucei
Assay: DNDI: Inhibition of Human African Trypanosomiasis, SBRI 427, in vitro at 2 ug.mL-1
Format: functional

Structure (SMILES)	% inhibition
CCOc1ccccc1-c1nc(CN2CCCCC2)co1	-1%
Cc1ccccc1-c1nc(CN(CCN(C)C)Cc2ccccc2)co1	54%
Cc1ccccc1CN/C(=N\O)c1cccnc1Oc1cccc(C)c1C	85%
CCc1ccc(Oc2ncccc2/C(=N/O)NCc2ccncc2)cc1	5%
CCOc1ccc(-c2nc(CN(CC)C(C)(C)C)co2)cc1	6%
COc1ccc(N(C)Cc2coc(-c3ccc(F)cc3)n2)cc1	-2%
CC1CC(C)CN(/C(=N\O)c2ccc(Oc3cccc4cccnc34)nc2)C1 (centres undefined)	-24%
CN1CCCC1CCN/C(=N\O)c1cccnc1Oc1ccc(Cl)cc1 (centres undefined)	-1%
COc1cccc(OC)c1CNCc1coc(-c2ccc(C)cc2)n1	22%
CCC(CC)N/C(=N\O)c1cccnc1Oc1ccc(F)cc1	96%
COCCN/C(=N\O)c1cccnc1OCC(C)C	-7%
O/N=C(/c1ccnc(Oc2ccc(Cl)cc2)c1)N1CC=CCC1	8%
Cc1ccc(/C(=N/O)N2CCSCC2)c(OCc2cccc(F)c2)n1	-17%
COc1ccc(CN/C(=N\O)c2cccnc2Oc2ccccc2OC(C)C)cc1	-18%
Cc1ccc(C(C)C)c(Oc2cc(/C(=N/O)N3C(C)CCC3C)ccn2)c1 (centres undefined)	8%
CCN(CCC#N)Cc1coc(-c2cc(OC)c(OC)c(OC)c2)n1	-11%
Cc1ccc(/C(N)=N/O)c(Oc2ccc(C(C)C)cc2)n1	31%
Cc1cc(Oc2ccc(/C(=N/O)NC3CCCCC3)cn2)cc(C(C)C)c1	17%
COCCCNCc1coc(-c2ccccc2)n1	38%
Cc1cc(Oc2ccc(/C(=N/O)NCc3ccccc3)cn2)cc(C(C)C)c1	14%
COc1ccc(OC)c(NCc2coc(-c3ccccc3C)n2)c1	8%
CC(NCc1coc(-c2ccc(Cl)cc2Cl)n1)C(C)(C)C (centres undefined)	55%

Structure (SMILES)	% inhibition
Cc1cccc(-c2nc(Cn3cc(-c4ccccc4)c(C)n3)co2)c1	-11%
Cc1ccc(/C(=N/O)NCc2ccco2)c(Oc2ccc(F)cc2)n1	22%
CC(NCc1coc(-c2ccc(Br)cc2)n1)C1CCCCC1 (centres undefined)	36%
C=CCc1ccc(Oc2ccc(/C(=N/O)NCc3ccncc3)cn2)c(OC)c1	80%
Cc1ccc(/C(=N/O)NC2CC2)c(Oc2ccc(Cl)cc2)n1	9%
CC(NCc1coc(-c2cccc(F)c2)n1)C(C)(C)C (centres undefined)	8%
NCCc1cn(Cc2coc(-c3ccccc3F)n2)cn1	40%
COCC(C)N/C(=N\O)c1ccc(Oc2ccc3ccccc3c2)nc1 (centres undefined)	76%
Cc1ccc(/C(=N/O)NC2CCC2)c(Oc2ccc3oc4ccccc4c3c2)n1	101%
Cc1ccc(Oc2ccc(/C(=N/O)N3CCN(c4ccccc4)CC3)cn2)c(C)c1	18%
CCOc1cccc(-c2nc(CNCCC3CCCN3C)co2)c1 (centres undefined)	99%
Cc1ccc(-c2nc(CNC(C)C(C)C)co2)cc1 (centres undefined)	41% and 29%
COc1ccccc1CNCc1coc(-c2ccc(Br)cc2)n1	3%
Cc1ccc([C@@H](C)NCc2coc(-c3ccc(OC(F)(F)F)cc3)n2)cc1	-17%
O/N=C(\NCc1cc(F)ccc1F)c1ccc(Oc2ccc3ccccc3c2)nc1	31%
CCCC(CCC)NCc1coc(-c2ccc(OCC)cc2)n1	99%
Cn1nc(C(C)(C)C)cc1NCc1coc(-c2ccccc2Br)n1	-43%
COc1cccc(CNCc2coc(-c3ccccc3C)n2)c1	15%
CCCCN(CC)Cc1coc(-c2ccccc2Cl)n1	19%
O/N=C(/c1ccc(Oc2c(F)c(F)cc(F)c2F)nc1)N1CCN(c2ccc(F)cc2)CC1	22%
Cc1ccc(/C(=N/O)NC2CC2)c(OCc2ccncc2)n1	19%
Cc1ccc(/C(=N/O)NCc2ccccc2)c(Oc2cccc(F)c2)n1	13%

Structure (SMILES)	% inhibition
CCCN(CC1CC1)/C(=N\O)c1ccc(C)nc1Oc1cccc(C)c1	-4%
COCC(C)N/C(=N\O)c1cccnc1Oc1ccc(OC)cc1 (centres undefined)	-10%
CN(Cc1coc(-c2cccc3ccccc23)n1)C(C)(C)C	7%
O/N=C(\NCC1CC1)c1cccnc1OCc1ccccc1	99%
Cc1ccccc1-c1nc(Cn2ncc3c2CCCC3)co1	-16%
CCOc1ccc(-c2nc(CN(C)CCc3ccc(OC)c(OC)c3)co2)cc1	-3%
Cc1ccc(/C(=N/O)NCC2CCCCC2)c(OCc2ccccn2)n1	43%
CC1CCC(C)N1/C(=N\O)c1cccnc1Oc1ccc(-n2cncn2)cc1 (centres undefined)	9%
O=[N+]([O-])c1ccc(N2CCN(Cc3coc(-c4cccc(F)c4)n3)CC2)cc1	-6%
COc1ccc(-c2nc(CN3CCc4ccccc4C3)co2)cc1	-8%
CC1CC(N/C(=N\O)c2ccc(Oc3ccc4ccccc4c3)nc2)CC(C)(C)C1 (centres undefined)	4%
FC(F)(F)c1ccc(CNCc2coc(-c3cccs3)n2)cc1	-6%
Cc1ccc(/C(=N/O)NCc2ccc(C)o2)c(OCc2ccccc2F)n1	18%
COc1cccc(Oc2ccc(/C(=N/O)NCc3cccs3)cn2)c1	2%
CCOC(=O)C1CCCN(Cc2coc(-c3ccccc3Cl)n2)C1 (centres undefined)	4%
CC1CCc2ccccc2N1/C(=N\O)c1cccnc1OCC(C)(C)C (centres undefined)	84%
O/N=C(\NC1CCCCC1)c1ccc(Oc2c(F)c(F)cc(F)c2F)nc1	100%
Cc1ccccc1NCc1coc(-c2ccco2)n1	-2%
Cc1ccc(/C(=N/O)NCc2cc(F)cc(F)c2)c(Oc2cc(Cl)ccc2Cl)n1	76%
CC1CCC(N/C(=N\O)c2ccc(Oc3cccc4ccccc34)nc2)CC1 (centres undefined)	19%
CCCCCCC(C)NCc1coc(-c2ccccc2Br)n1 (centres undefined)	28%
C=CCc1ccc(Oc2nc(C)ccc2/C(=N/O)NCc2ccc(OC)cc2)c(OC)c1	22%

Structure (SMILES)	% inhibition
c1cncc(CN(Cc2cccnc2)Cc2coc(-c3cccc4ccccc34)n2)c1	47%
O/N=C(\NCc1ccccc1)c1ccc(Oc2ccc(Cl)cc2)nc1	57%
Cc1ccccc1-c1nc(CNC2CCN(Cc3ccccc3)C2)co1 (centres undefined)	30%
Cc1ccc(/C(=N/O)N(C)C2CCCCC2)c(Oc2cccc(F)c2)n1	10%
COc1ccc(Oc2ncccc2/C(=N/O)NCc2cccs2)cc1	37%
Cc1ccc(/C(=N/O)NC2CCCCC2)c(OCc2cccc(F)c2)n1	-9%
COc1ccccc1CN/C(=N\O)c1ccc(Oc2cc(C)cc(C)c2)nc1	-8%
COc1ccc(Oc2ncccc2/C(=N/O)NCc2ccco2)cc1	-14%
CC1CCC(N/C(=N\O)c2ccc(Oc3ccc(Cl)cc3)nc2)CC1 (centres undefined)	88%
COc1ccc(CN/C(=N\O)c2cccnc2Oc2ccccc2)cc1	14%
CC(C)(C)CNCc1coc(-c2ccc(Cl)cc2Cl)n1	14%
Cc1cc(C)cc(CN/C(=N\O)c2cccnc2OCC(C)(C)C)c1	-8%
O/N=C(\NC1CCCCC1)c1ccnc(Oc2ccc(F)c(Cl)c2)c1	88%
CC1=NCCN1/C(=N\O)c1cccnc1Oc1cccc(C(F)(F)F)c1	2%
COc1ccccc1Oc1ncccc1/C(=N/O)NCc1c(F)cccc1F	28%
CSc1ccccc1Oc1ncccc1/C(=N/O)N1CCN(c2ccc(F)cc2)CC1	19%
Cc1cc(C)cc(Oc2ccc(/C(=N/O)N(C)C3CCCCC3)cn2)c1	-8%
O/N=C(/c1cccnc1Oc1ccc(-n2cncn2)cc1)N1CCCc2ccccc21	10%
C=CCc1ccc(Oc2cc(/C(=N/O)NCc3cccc(OC)c3)ccn2)c(OC)c1	35%
COc1cc(CN(C)Cc2coc(-c3ccc(Cl)cc3Cl)n2)cc(OC)c1OC	0%
COc1cc(CN(C)Cc2coc(-c3ccccc3C)n2)cc(OC)c1OC	-15%
COc1ccc(Oc2nc(C)ccc2/C(=N/O)NC2CC2)cc1	4%

Structure (SMILES)	% inhibition
Cc1ccc(Oc2ccc(/C(=N/O)NCC3CC3)cn2)c(C)c1	98%
FC(F)(F)Oc1ccc(-c2nc(CNCc3ccccc3OC(F)(F)F)co2)cc1	-17%
CCN(CC)CCN(CC)Cc1coc(-c2cccs2)n1	1%
CN(CCCNCc1coc(-c2cccc(F)c2)n1)c1ccccc1	5%
Cc1ccc(/C(=N/O)N2CCCc3ccccc32)c(Oc2cccc(F)c2)n1	93%
COc1ccc(OC)c(NCc2coc(-c3ccc(C)cc3)n2)c1	0%
CCOc1ccc(-c2nc(CN3CCC(N4CCCCC4)CC3)co2)cc1	9%
O/N=C(\NCC1CCCCC1)c1cccnc1OCC(F)(F)F	0%
CC(C)c1ccc(Oc2ncccc2/C(=N/O)NCc2cccs2)cc1	100%
COc1ccc(-c2nc(CNCC3CCCO3)co2)cc1 (centres undefined)	-10%
COc1ccc(Oc2ncccc2/C(=N/O)NCc2ccc(C)o2)cc1	5%
COc1ccc(Oc2ncccc2/C(=N/O)NCc2ccccc2)cc1	86%
Cc1ccc(CN/C(=N\O)c2cccnc2Oc2ccc3ccccc3c2)o1	19%
Cc1ccc(C(C)NCc2coc(-c3cccc4ccccc34)n2)cc1 (centres undefined)	-2%
COCC(C)N/C(=N\O)c1cccnc1Oc1ccccc1OC(C)C (centres undefined)	-8%
CC(=O)c1ccc(N2CCN(Cc3coc(-c4ccccc4Cl)n3)CC2)cc1	-7%
COc1cccc(CN/C(=N\O)c2cccnc2OCC2CCCCC2)c1	71%
N#CCCN(Cc1coc(-c2ccc(Br)cc2)n1)CC1CCCO1 (centres undefined)	11%
COc1ccc(CN/C(=N\O)c2cccnc2Oc2cc(Cl)ccc2Cl)cc1	5%
CCOc1ccccc1-c1nc(CNC(C)c2cccc3ccccc23)co1 (centres undefined)	5% and 9%
CCOc1ccccc1CN/C(=N\O)c1ccc(C)nc1Oc1ccc(SC)c(C)c1	-24%
